# High-throughput results deposited in PubChem by Buhrlage Lab, Dana-Farber Cancer Institute and Novartis Institutes for BioMedical Research (Cambridge, Mass).
# OTUD3 inh = inhibitors of human OTUD3 deubiquitinase; purified OTUD3, Ub-rhodamine fluorescence, 2 h; 47,000 compounds, 0.7% hits; AID 1645858; Q5T2D3; inhibition, % at 25 µM
# USP8 block = inhibitors of human USP8 deubiquitinase. purified USP8, Ub-rhodamine cleavage fluorescence, 30 min. inhibition, % at 20 µM. 47,000 compounds, 4.2% hits
# USP17 inh = human USP17-like deubiquitinase inhibition; A8MUK1; purified USP17, Ub-rhodamine cleavage fluorescence, 3 h; inhibition, % at 50 µM; 47,000 compounds, 6.5% hits
# USP10 block = blocks human USP10 ubiquitin-rhodamine cleavage; Q14694; purified USP10, Ub-rhodamine fluorescence, 60 min; inhibition, % at 20 µM; 47,000 compounds, 1.1% hits; AID 1645856
# USP28 block = human USP28 deubiquitinase inhibition; Q96RU2; purified USP28, Ub-rhodamine cleavage fluorescence, 30 min; inhibition, % at 25 µM; 47,000 compounds, 3% hits
# USP30 inh = human USP30 deubiquitinase inhibition; purified USP30, Ub-rhodamine cleavage fluorescence; inhibition, % at 25 µM; 47,000 compounds, 5.3% hits
# Target sequence (Q70CQ3 whole entry, looked up): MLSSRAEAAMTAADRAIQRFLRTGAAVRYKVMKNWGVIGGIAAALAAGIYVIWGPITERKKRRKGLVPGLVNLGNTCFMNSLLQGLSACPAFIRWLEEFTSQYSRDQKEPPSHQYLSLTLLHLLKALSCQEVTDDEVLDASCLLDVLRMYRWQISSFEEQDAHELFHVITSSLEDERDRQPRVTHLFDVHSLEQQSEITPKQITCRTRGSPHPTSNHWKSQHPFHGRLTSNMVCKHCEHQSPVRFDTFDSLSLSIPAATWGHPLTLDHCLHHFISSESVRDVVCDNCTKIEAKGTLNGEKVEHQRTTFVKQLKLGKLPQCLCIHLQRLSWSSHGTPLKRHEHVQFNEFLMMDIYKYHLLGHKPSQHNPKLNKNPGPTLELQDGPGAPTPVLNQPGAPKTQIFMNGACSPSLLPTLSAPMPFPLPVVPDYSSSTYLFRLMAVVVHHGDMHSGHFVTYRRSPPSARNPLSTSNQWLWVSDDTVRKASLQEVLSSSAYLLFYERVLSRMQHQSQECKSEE
# * marks the source's active call; other numbers are inactive results; i = inactive; . = no result given. Rows were chosen to be rich in hits. Some 13% of all compounds tested hit in one or more screens of this group. Cut-off read from the data, not from the text of the source: active = inhibition above about 30%; inactive = the rest.
SMILES,OTUD3 inh,USP8 block,USP17 inh,USP10 block,USP28 block,USP30 inh
O=C(/C=C/c1ccco1)c1cccc([N+](=O)[O-])c1,47.2*,50.1*,82.9*,32.3*,46.1*,3.1
Cc1ccccc1Cn1c(=O)n(CCC(=O)NCc2ccco2)c(=O)c2ccccc21,-8.8,38.0*,-1.9,15.6,6.2,-5.2
Cc1ccc(-n2ncc3c(O)c(C(=O)Nc4ccccc4F)c(=O)[nH]c32)cc1,14.0,83.3*,10.9,18.4,11.2,19.2
O=C1N(CC2CCCCC2)CCN1c1ccc2c(c1)CCC2,10.5,25.3,31.0*,9.1,11.9,19.0
CCC(C)c1ccccc1NC(=O)CN1C(=O)c2ccccc2S1(=O)=O (centres undefined),18.6,25.6,17.0,2.9,24.3,21.2
COc1ccc(Nc2nnc(Cc3ccc(Cl)cc3)c(=O)[nH]2)cc1,3.3,91.7*,-3.5,39.2*,-8.5,4.4
O=C(NCc1nc(-c2ccc3c(c2)ncn3C2CCCC2)no1)c1cccs1,-34.4,-42.2,1.2,-2.0,-33.6,-243.1
O=C(COc1cccc(F)c1)Nc1sc2c(c1-c1nc3ccccc3[nH]1)CCCC2,-9.5,-164.7,-31.1,-3.0,-16.5,-63.9
Cc1ccc(Nc2nc(O)c(CC(=O)Nc3cccc(Cl)c3C)s2)cc1C,18.6,63.0*,13.6,30.5*,6.4,15.0
O=C(Nc1nc(-c2ccccc2)ns1)c1ccc(F)cc1,6.6,-0.4,0.0,3.9,6.3,3.2
O=C(NCCNC(=O)c1nc(C2CC2)no1)c1ccc(F)cc1,-2.2,2.6,0.0,2.7,.,.
CN1C[C@H]2CCN(C(=O)Nc3cccc(Cl)c3)CC[C@H]2S1(=O)=O,1.4,0.9,-0.5,2.9,-1.4,-0.9
CN(C)S(=O)(=O)Oc1ccc(C(=O)Nc2ccc(F)cc2)cc1,12.7,20.4,40.4*,9.4,31.8*,40.9*
CC(=O)N1[C@@H](c2ccccc2)C[C@@]2(C)[C@@H](O)[C@@H](O)CCC[C@@H]12,2.0,0.0,9.9,-3.8,.,.
Cc1ccc(Cn2cc(-c3noc(-c4ccco4)n3)nn2)cc1,-0.9,-3.9,-1.4,2.0,5.6,-9.0
Cc1cc(=O)[nH]c(C2CN(C(=O)c3ccc4n[nH]nc4c3)CCO2)n1 (centres undefined),-1.8,2.1,1.2,-1.8,-7.2,1.1
O=C(NC1CC1)c1ccnn1-c1ccc2ccc(-c3ccncc3)cn12,-212.3,-313.6,-191.8,-1.1,-241.0,i
CCc1ccc(NC(=O)COC(=O)C2CC(=O)N(c3ccc(F)cc3)C2)cc1 (centres undefined),3.7,2.8,12.7,-1.4,25.2,13.7
c1cc(CNc2nc(C3CC3)nc3c2CCC3)ccn1,-1.9,-2.3,-3.0,0.6,-2.9,-2.3
Cc1n[nH]c(C)c1CCc1nc2c3ccccc3nc(SCC(=O)c3ccc(F)cc3)n2n1,12.4,10.8,53.2*,0.0,8.4,71.2*
O=C(Nc1cnc(N2CCOCC2)nc1)c1ccc(Cl)cc1,15.5,19.4,14.4,-3.9,25.4,-2.1
CCC(Oc1ccccc1OC)C(=O)N1CC(=O)Nc2ccccc21 (centres undefined),-3.6,2.6,0.0,3.3,0.1,-0.3
CCc1nc(-c2ccc(C(=O)Nc3cccnc3)cc2)no1,12.9,-5.7,-4.2,-2.1,49.2*,-7.0
COc1ccc(OC)c(NC(=O)c2ccc(-n3nnnc3SC)cc2)c1,-5.0,20.4,80.0*,0.9,16.4,17.4
O=C(CN1CCC2(CCC1=O)NC(=O)c1ccccc1O2)NCc1ccc(F)cc1 (centres undefined),9.7,-2.9,9.3,1.6,11.8,19.4
SMILES,OTUD3 inh,USP8 block,USP17 inh,USP10 block,USP28 block,USP30 inh
CC1c2cc3c(cc2CCN1CC(=O)Nc1cc(Cl)ccc1-n1cncn1)OCCCO3 (centres undefined),-5.8,46.9*,19.1,-3.5,-8.8,-24.6
CC(=O)Nc1cccc(C(=O)Nc2ccc(CN3CCOCC3)cc2)c1,7.7,11.2,4.2,0.7,5.4,10.1
Nc1c(-c2ccncc2)nsc1C(=O)N1CCc2ccccc2C1,-2.1,-80.3,-15.9,1.1,8.6,-7.9
CCOc1ccccc1NC(=O)N(CCCN1CCC(C)CC1)C1CCN(C(C)=O)CC1,-0.1,2.5,-2.1,-0.7,1.4,3.1
COc1ccc(-c2cnc([C@@H]3COCCN3Cc3cnc[nH]3)[nH]2)cc1,4.1,-40.2,-51.2,-2.5,5.1,-17.7
O=C(Nc1ccc2c(c1)OCO2)c1cc(-c2cccnc2)n(-c2ccccc2)n1,9.4,22.5,30.1*,8.3,78.7*,24.0
Cc1cc(C)c(NC(=O)COc2nncc3ccccc23)c(C)c1,-1.3,0.0,19.2,1.2,-12.4,16.0
Cc1ccccc1Cn1c(=O)n(Cc2ccco2)c(=O)c2ccccc21,28.5,18.8,27.7,2.2,15.0,26.2
Cc1nc(C(=O)Nc2cccc(Cl)c2Cl)nn1-c1cc(Cl)cc(Cl)c1,8.1,1.7,71.2*,3.3,9.7,24.2
CC(OC(=O)c1c2c(nc3ccccc13)CCC(C(C)(C)C)C2)C(=O)Nc1cccc([N+](=O)[O-])c1 (centres undefined),2.7,9.1,5.5,-3.3,1.2,0.2
COc1cc2oc(=O)cc(CN3CCCCC3)c2cc1OC,-2.0,3.4,45.4*,0.4,-3.5,2.2
COc1ccccc1-c1nc(-c2cn(-c3ccccc3)nn2)no1,11.8,14.1,14.9,3.6,16.6,26.0
Cc1c(-c2ccccc2)oc2c(C(=O)OCC(=O)Nc3ccccc3F)cccc2c1=O,13.0,2.8,67.4*,8.2,1.4,4.4
Cn1c(-c2nnc(SCC(=O)Nc3ccccc3F)o2)cc2ccccc21,22.3,26.3,43.2*,6.7,41.1*,81.8*
COc1ccc(/C=C/C(=O)Nc2c3c(nc4c2CCC4)CCCC3)cc1,8.2,3.3,37.9*,-0.6,6.9,61.0*
O=C(c1c2c(-c3ccncc3)ncnc2n2ccccc12)N1CCOCC1,-20.2,33.0*,0.9,-2.3,-25.3,-76.6
CC(Nc1ccccc1Oc1ccccc1)C(=O)N1CC(=O)Nc2ccccc21 (centres undefined),-6.2,8.6,6.1,5.4,36.9*,3.1
Cc1ccc(C(=O)NCCc2nnc3ccc(SCC(=O)NCc4ccc(F)cc4)nn23)cc1,11.5,9.6,16.6,-1.1,10.8,29.5
O=C1NCc2c1c1c3ccccc3[nH]c1c1[nH]c3ccccc3c21,-0.7,5.4,51.1*,10.4,19.5,37.3*
CCN(CC)C(=O)C1Cn2ccnc2C2(CCN(C(=O)C3CC3)CC2)O1 (centres undefined),13.3,-27.4,0.7,0.1,3.6,12.2
O=C(Nc1nccnc1C(=O)NCc1ccccn1)c1ccccc1,-4.5,37.7*,-4.3,-0.5,-11.9,-30.4
